Source: PubChem BioAssay
G9a inh: inhibitors of human histone lysine methyltransferase G9a | Q96KQ7 | G9a H3K9 monomethylation, AlphaScreen, 2 h | Potency, µM (doses to about 102 µM), actives largely listed as inhibitors | actives 8.8% (n = 350,000) | AID 504332; note: nearly all actives have a fitted effect of over 75% in size
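Step 1: enzyme (final 20 nM) with compound, 15 min RT. Step 2: substrate peptide 500 nM and SAM 20 uM, 2 h RT. Step 3: anti-H3K9me1 antibody and AlphaScreen beads, 10 min, then plate read.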
PI5P4Ka inh: inhibitors of human PI5P4K alpha. PI5P4Kalpha enzyme, ADP-Glo luminescence, 60 min; active compounds read low. max response, %. actives 1.2% (n = 330,000). AID 652105; active = max response of -50% or lower; inconclusive = between -30% and -50%; inactive = -30% or higher; note: value at the top dose of about 77 µM
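ADP-Glo luminescence end-point after a 60 min room-temperature kinase reaction. PI5P4Kalpha and substrate in HEPES pH 7.4 buffer with EGTA, 0.1% CHAPS and 5% DMSO; ATP at 5 microM final.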
JMJD2A Tudor: blocks the human JMJD2A Tudor domain; AlphaScreen JMJD2A-Tudor / H3K4me3 peptide binding; Potency, µM (series often up to 114 µM), hits mostly inhibitors; actives 4.4% (n = 390,000); AID 504339; note: nearly all actives have a fitted effect of over 50% in size
Target sequence (O75164 whole entry, looked up, the tested form may be a part): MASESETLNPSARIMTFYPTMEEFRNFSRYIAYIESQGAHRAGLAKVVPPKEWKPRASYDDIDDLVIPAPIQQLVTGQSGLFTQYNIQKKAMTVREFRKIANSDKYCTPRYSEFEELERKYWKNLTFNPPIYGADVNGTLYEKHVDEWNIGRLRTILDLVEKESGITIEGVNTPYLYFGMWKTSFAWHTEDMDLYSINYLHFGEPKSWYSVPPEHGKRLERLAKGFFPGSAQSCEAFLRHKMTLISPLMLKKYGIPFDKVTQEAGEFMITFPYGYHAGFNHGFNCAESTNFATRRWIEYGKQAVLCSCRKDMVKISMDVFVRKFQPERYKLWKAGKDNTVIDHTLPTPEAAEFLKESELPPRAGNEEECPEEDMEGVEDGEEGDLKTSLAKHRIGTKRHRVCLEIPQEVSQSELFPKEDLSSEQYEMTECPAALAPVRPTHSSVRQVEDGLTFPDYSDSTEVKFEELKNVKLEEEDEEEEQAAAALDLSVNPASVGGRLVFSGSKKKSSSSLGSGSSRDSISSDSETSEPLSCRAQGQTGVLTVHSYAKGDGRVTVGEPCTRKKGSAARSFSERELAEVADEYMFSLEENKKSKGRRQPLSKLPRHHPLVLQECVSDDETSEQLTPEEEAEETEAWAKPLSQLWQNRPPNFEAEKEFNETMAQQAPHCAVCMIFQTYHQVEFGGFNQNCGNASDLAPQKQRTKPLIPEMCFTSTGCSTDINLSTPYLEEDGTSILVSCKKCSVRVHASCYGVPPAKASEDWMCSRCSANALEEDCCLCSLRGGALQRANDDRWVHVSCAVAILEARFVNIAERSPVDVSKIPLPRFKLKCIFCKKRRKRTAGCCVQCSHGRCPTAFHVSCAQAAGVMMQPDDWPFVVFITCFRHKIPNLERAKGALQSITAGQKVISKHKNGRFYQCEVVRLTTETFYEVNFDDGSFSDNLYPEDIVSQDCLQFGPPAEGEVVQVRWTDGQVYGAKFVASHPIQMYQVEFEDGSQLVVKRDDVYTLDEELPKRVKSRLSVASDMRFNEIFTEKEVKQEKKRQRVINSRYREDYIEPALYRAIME
BAZ2B inh: BAZ2B (human) inhibition; Q9UIF8; Potency, µM (doses to about 114 µM), most hits filed as inhibitors; AlphaScreen BAZ2B-H3K14Ac peptide displacement; actives 4.4% (n = 360,000); note: nearly all actives have a fitted effect of over 60% in size
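AlphaScreen displacement of biotin-H3(5-23)K14Ac peptide (50 nM final) from BAZ2B (50 nM final) in PBS pH 7.4, 0.01% Tween-20; complex preformed 30 min RT, then compounds (top 110 uM) 30 min RT, beads 20 min dark.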
PLK1 PBD inh: blocks phosphopeptide binding to human PLK1 polo-box domain; Plk1 PBD binding of FITC phosphopeptide, fluorescence polarization; actives 2.8% (n = 360,000); Potency, µM, actives largely listed as inhibitors; P53350; note: series mostly up to about 57 µM; nearly all actives have a fitted effect of over 65% in size
HP1b binding inh: inhibitors of HP1-beta chromodomain binding to methylated histone tails; AlphaScreen HP1-beta / biotin-H3K9me3 peptide binding; Potency, µM (top dose mostly 114 µM), usual class: inhibitors; actives 0.56% (n = 390,000); note: nearly all actives have a fitted effect of over 70% in size
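HP1-beta protein (50 nM final) preincubated 30 min at room temperature with biotinylated H3(1-18)K9me3 peptide (50 nM) in PBS pH 7.4, 0.01% Tween-20, then compound added for 30 min. AlphaScreen streptavidin donor/nickel chelate acceptor beads (10 ug/mL final), 30 min dark, luminescence read.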
Hits are given with their value; – = inactive; ? = inconclusive; · = no result given; [ ] = another dose, or the depositor's remark. The list is not random: actives were taken first. Their share in the collection is about 12%. Unless noted, calls come from the whole dose curve; as a rule, active = well fitted curve in the direction sought with a large enough effect; inconclusive = small, poorly fitted or top-dose-only effect, or another doubt; inactive = no such curve, though single readings can be large; an effect the other way counts as inactive or inconclusive.

SMILES	G9a inh	PI5P4Ka inh	JMJD2A Tudor	BAZ2B inh	PLK1 PBD inh	HP1b binding inh
Cc1ccccc1NC(=O)Cc1nc(COC(=O)CSc2ccc(F)cc2)cs1	·	–	·	·	–	·
N#CCCn1c(=O)c(-c2ccccc2)nc2cnc(Oc3cccc(Cl)c3)nc21	–[12.7 µM]	·	·	·	·	·
Cn1cccc1CC(=O)NNC(=O)Nc1ccccc1F	–[12.7 µM]	–	–	–	–	–
C=CC(=O)Nc1cccc(Oc2ccnc(Nc3ccc(N4CCN(C)CC4)cc3)n2)c1	·	–	45µM	·	–	?
O=C(COc1ccc2c(c1)OCO2)Nc1nnc(Cc2ccccc2)s1	18µM	?	–	–	24µM	?
O=C(CN1C2=NCCCN2c2ccccc21)c1ccc([N+](=O)[O-])cc1	40µM	–	–	–	–	–
Cc1ccc(Cc2ccc(C(=O)NNC(N)=S)o2)cc1	56µM	–	–	–	27µM	–
COc1ccccc1NC(=O)Cn1c(=O)n(-c2ccc(C)cc2)c(=O)c2ccc(C(=O)NCc3ccco3)cc21	–	·	–	–	·	–
O=C(N/N=C/c1ccc(OCc2ccccc2)cc1)c1cc[n+](Cc2ccccc2)cc1	70.8µM	–	?	–	–	–
O=C(CSc1ncn(-c2ccccc2)n1)Nc1nc2c(s1)CCCC2	–[12.7 µM]	·	50.1µM	44.7µM	?	?
COCc1cc(=O)[nH]c(=S)[nH]1	4.47µM	–	12.6µM	–	–	–
COc1ccc(N2CCN(C(=O)c3ccc(NS(=O)(=O)c4cccc(F)c4)cc3)CC2)cc1	?	·	?	?	–	–
O=c1[nH]c2ccccc2n2c(=S)[nH]nc12	·	–	3.5µM	–	–	–
Cn1cnc2cc(NCc3ccc(Cl)cc3)ccc21	44.7µM	–	?	?	–	–
CN(C(=O)CSc1nnc(-c2ccccc2)n1C)C1CCS(=O)(=O)C1 (centres undefined)	–[12.7 µM]	–	–	–	26.7µM	–
CCOc1ccc(-n2c(Cc3cc(=O)[nH]c(=O)[nH]3)nnc2SC(C)C)cc1	–	–	–	–	–	–
O=c1[nH]c2cc3c(cc2cc1C(c1nnnn1Cc1ccccc1)N1CCCCCC1)OCCO3 (centres undefined)	14µM	–	–	–	–	–
CCCCN1CC(=O)N2[C@H]3c4cc(OC)ccc4OC[C@@H]3[C@H](C(=O)OCC)[C@]2(C)C1=O	–[0.501 µM]	–	–	–	–	–
Cc1[nH][nH]c(=O)c1C(c1ccccc1[N+](=O)[O-])C(C#N)C#N (centres undefined)	39.8µM	–	–	–	–	–
Cc1no[n+]([O-])c1COc1ccc(/C=C(\C#N)C(N)=O)cc1	?	–	–	–	21.2µM	–
O=C(c1ccco1)N1CCC2(CC1)CN(c1ccccn1)C2	–[12.7 µM]	·	·	·	·	·
COc1ccc(NC(=O)N2CC[C@@]3(CCCN(C(C)=O)C3)C2)cc1	–[12.7 µM]	·	·	·	·	·
CC1=NN(c2ccc([N+](=O)[O-])cc2)C(=O)/C1=C\N(C)C	10µM	?	–	?	–	–
C=CCn1c(-c2ccccn2)n[nH]c1=S	·	–	·	·	–	·
COC(=O)c1ccc(CSc2nc3ccccc3c(=O)n2CC(C)C)o1	–	–	–	–	–	–
SMILES	G9a inh	PI5P4Ka inh	JMJD2A Tudor	BAZ2B inh	PLK1 PBD inh	HP1b binding inh
Cc1cccc(C)c1NC(=O)C(c1ccc(-c2ccccc2)cc1)n1c(=O)c(-c2ccco2)nc2ccccc21 (centres undefined)	·	-99	·	·	?	·
Cc1cccn2c(=O)c(/C=C(\C#N)S(=O)(=O)c3ccccc3)c(N3CCN(C)CC3)nc12	?	–	–	–	–	–
Cc1ccc(NS(=O)(=O)c2ccc(Cl)nc2)c(C)c1	–	–	–	–	–	–
Cc1c(C(=O)Nc2cccc(C(F)(F)F)c2)sc2nc3n(c(=O)c12)CCCC3	3.55µM	·	–	–	·	–
CCOc1ccc(N2C(=O)CC(NCCNc3ccc([N+](=O)[O-])cn3)C2=O)cc1 (centres undefined)	3.2µM	–	–	–	–	–
Cc1ccccc1CNCCSc1nnnn1C	–	·	–	–	·	–
S=c1[nH]nc(Cc2cccs2)n1-c1ccccc1Cl	2.2µM	–	14µM	–	–	–
COc1ccc(Nc2cc(C(=O)NCc3ccccn3)c3ccccc3n2)c(OC)c1	–	·	·	?	·	·
CCN(CC)CCNC(=O)c1ccc(CSc2nc3ccncc3n2Cc2cccc(F)c2)cc1	–	·	–	–	·	–
CCOC(=O)/C(C#N)=C/c1cc2ccccc2nc1N1CCOCC1	–	–	–	–	–	–
Nc1ccc(-n2cc(-c3ccccc3)[nH]c2=S)cc1	7.9µM	–	?	–	–	–
CCOC(=O)C1CCN(C(=O)CN2C(=O)COc3ccc(C(C)(C)C)cc32)CC1	–	–	79µM	–	–	–
COCCCNC(=O)N1[C@H](c2cccs2)[C@@H](C)C(=O)[C@@H](C)[C@@H]1c1cccs1	–	·	–	–	·	–
CCN1CCSc2ccc(C(=O)NC(C)c3ccccc3)cc21 (centres undefined)	–	·	?	–	·	–
CN(c1ccccc1)S(=O)(=O)c1nnc(NC(=O)COc2ccccc2)s1	?	–	–	–	–	–
O=C(N[C@H](C(=O)O)c1ccccc1)C1CCC(Cn2cnc3ccccc3c2=O)CC1 (some centres undefined)	–	–	–	–	–	–
C[C@]12CCC(=O)C=C1CC[C@@H]1[C@@H]2[C@@H](O)C[C@@]2(C)[C@H]1CC[C@]2(O)C(=O)COP(=O)(O)O	–[12.7 µM]	·	·	·	·	·
COCCn1nnnc1C(c1cc2cc(C)cc(C)c2[nH]c1=O)N1CCN(c2ccccc2F)CC1 (centres undefined)	3.2µM	·	–	–	–	–
S=c1[nH]nc(-c2ccc(Br)o2)n1Cc1ccccc1	?	·	31.6µM	–	–	–
COc1ccccc1C(=O)CN1C(=O)NC2(CCCc3ccccc32)C1=O (centres undefined)	·	–	–	·	–	–
Cc1ccc(-n2ccnc(NCCc3ccc(S(N)(=O)=O)cc3)c2=O)c(C)c1	?	·	–	?	·	–
CCn1c2ccccc2c2cc(NC(=O)c3ccc(Br)o3)ccc21	11µM	–	20µM	?	?	?
C=CCOc1ccc(C2/C(=C(/O)c3ccc4c(c3)CC(C)O4)C(=O)C(=O)N2CCCN2CCOCC2)cc1 (centres undefined)	45µM	–	?	–	–	–
Cc1cccc(/C=N/n2c(-c3ccccn3)n[nH]c2=S)c1	1.4µM	·	·	11µM	·	·
COC(=O)c1ccccc1-c1ccc(C=O)o1	–	–	–	–	–	–
O=C(NNC(=S)Nc1ccc(Cl)c(Cl)c1)c1ccccn1	·	–	25µM	4.5µM	–	–
